Key:
Experiment in all cases: log2 ratio of Biotin-Ahx-Ub-VS probe labelling (fragment/DMSO); higher = less target engagement (more negative = stronger competition), active = hit call of the paper (q ≤ 0.05, log2 ratio ≤ -1)
Conditions in all cases: compound concentration: 200 uM; treatment time: 3 h
USP9X = USP9X (UniProt Q93008)
In short: (§1)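 HEK293T lysate (495 µg per sample, in Tris/CHAPS/IGEPAL buffer with protease inhibitors) was treated in triplicate with fragment at 200 µM or with DMSO for 3 h. It was then treated with Biotin-Ahx-Ub-VS (0.5 µM final) for 1 h. Labelled DUBs were NeutrAvidin-enriched, digested with LysC and trypsin, and run by diaPASEF LC-MS/MS. Spectronaut label-free quantities were global-median-normalised. Values are average log2 ratios fragment/DMSO by unpaired t-test, using proteins with ≥2 unique peptides.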

UniProt O00487 = target: UniProt O00487
Sequence of UniProt O00487 (O00487 whole entry): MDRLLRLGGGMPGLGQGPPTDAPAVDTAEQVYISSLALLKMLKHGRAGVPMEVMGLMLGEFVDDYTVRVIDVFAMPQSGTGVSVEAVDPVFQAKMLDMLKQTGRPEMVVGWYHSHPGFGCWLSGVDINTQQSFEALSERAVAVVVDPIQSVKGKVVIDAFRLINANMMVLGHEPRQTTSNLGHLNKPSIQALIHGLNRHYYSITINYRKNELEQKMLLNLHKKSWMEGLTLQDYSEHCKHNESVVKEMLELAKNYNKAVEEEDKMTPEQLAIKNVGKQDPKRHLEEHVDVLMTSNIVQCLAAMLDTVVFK
In short: as §1

UniProt O00507 = target: UniProt O00507
Sequence of UniProt O00507 (O00507 whole entry): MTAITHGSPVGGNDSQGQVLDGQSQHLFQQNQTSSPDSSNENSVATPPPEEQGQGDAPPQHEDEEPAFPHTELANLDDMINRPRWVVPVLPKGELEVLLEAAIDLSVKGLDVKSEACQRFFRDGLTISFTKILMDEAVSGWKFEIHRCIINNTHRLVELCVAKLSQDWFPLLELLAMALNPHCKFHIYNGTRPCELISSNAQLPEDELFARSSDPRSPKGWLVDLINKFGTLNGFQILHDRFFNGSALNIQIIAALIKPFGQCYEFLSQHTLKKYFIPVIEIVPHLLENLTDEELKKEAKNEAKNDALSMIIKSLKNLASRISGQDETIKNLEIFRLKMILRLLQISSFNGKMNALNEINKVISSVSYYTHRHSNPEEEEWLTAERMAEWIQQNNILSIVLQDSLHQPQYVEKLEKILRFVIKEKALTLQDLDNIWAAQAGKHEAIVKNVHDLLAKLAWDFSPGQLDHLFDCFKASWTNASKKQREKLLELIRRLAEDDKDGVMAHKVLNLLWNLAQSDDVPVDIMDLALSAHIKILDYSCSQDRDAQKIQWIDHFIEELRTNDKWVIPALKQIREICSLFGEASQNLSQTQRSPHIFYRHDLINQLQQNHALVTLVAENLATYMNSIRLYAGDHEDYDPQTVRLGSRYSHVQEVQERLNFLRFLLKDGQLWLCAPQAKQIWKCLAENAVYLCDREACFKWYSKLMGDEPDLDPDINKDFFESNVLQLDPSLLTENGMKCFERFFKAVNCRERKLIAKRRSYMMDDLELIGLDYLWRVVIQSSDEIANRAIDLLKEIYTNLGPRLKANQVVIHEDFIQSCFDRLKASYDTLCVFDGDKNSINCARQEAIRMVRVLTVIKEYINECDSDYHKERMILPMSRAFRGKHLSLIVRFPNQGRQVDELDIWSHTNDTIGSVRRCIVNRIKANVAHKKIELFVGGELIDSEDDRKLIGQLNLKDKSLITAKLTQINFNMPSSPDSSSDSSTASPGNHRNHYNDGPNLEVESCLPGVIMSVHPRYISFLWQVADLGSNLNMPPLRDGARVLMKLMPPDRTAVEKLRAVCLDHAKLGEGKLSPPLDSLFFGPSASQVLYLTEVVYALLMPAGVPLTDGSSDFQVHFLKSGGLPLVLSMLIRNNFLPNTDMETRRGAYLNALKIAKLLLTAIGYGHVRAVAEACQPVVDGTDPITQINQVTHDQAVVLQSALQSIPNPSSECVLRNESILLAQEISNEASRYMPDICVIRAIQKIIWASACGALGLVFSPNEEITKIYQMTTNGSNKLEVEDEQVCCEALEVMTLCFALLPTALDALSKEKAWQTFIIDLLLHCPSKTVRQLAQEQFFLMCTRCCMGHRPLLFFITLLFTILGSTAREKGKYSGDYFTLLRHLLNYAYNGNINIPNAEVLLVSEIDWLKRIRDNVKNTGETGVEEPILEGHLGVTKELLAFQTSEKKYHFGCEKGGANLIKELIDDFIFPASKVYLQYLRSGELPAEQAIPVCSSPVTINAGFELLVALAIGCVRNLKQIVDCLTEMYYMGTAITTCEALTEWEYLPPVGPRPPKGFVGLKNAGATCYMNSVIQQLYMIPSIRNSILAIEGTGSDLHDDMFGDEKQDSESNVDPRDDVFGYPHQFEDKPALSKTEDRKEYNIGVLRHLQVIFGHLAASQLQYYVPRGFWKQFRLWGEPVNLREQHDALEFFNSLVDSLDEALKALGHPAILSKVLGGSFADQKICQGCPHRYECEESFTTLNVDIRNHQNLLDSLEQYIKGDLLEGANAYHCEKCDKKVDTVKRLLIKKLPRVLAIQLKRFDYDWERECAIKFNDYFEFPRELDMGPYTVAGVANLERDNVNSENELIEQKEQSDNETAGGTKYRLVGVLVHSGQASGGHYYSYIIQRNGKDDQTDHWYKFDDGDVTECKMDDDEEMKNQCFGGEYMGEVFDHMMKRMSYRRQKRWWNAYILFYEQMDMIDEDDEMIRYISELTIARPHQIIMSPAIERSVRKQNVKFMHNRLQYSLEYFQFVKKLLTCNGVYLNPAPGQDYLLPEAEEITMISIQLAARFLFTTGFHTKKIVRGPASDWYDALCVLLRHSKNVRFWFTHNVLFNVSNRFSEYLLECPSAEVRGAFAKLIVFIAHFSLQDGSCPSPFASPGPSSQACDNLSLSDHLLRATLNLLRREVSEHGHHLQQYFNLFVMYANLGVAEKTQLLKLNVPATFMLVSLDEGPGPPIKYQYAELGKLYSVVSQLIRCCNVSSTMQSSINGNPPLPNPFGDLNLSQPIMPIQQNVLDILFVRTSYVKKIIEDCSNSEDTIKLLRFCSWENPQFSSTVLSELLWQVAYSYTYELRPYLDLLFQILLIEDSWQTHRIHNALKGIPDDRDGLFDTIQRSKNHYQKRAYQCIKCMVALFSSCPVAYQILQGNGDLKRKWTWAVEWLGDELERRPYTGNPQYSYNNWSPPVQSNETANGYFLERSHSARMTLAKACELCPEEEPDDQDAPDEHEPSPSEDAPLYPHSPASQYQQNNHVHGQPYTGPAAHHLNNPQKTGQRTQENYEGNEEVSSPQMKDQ
In short: as §1

UniProt P51784 = target: UniProt P51784
Sequence of UniProt P51784 (P51784 whole entry): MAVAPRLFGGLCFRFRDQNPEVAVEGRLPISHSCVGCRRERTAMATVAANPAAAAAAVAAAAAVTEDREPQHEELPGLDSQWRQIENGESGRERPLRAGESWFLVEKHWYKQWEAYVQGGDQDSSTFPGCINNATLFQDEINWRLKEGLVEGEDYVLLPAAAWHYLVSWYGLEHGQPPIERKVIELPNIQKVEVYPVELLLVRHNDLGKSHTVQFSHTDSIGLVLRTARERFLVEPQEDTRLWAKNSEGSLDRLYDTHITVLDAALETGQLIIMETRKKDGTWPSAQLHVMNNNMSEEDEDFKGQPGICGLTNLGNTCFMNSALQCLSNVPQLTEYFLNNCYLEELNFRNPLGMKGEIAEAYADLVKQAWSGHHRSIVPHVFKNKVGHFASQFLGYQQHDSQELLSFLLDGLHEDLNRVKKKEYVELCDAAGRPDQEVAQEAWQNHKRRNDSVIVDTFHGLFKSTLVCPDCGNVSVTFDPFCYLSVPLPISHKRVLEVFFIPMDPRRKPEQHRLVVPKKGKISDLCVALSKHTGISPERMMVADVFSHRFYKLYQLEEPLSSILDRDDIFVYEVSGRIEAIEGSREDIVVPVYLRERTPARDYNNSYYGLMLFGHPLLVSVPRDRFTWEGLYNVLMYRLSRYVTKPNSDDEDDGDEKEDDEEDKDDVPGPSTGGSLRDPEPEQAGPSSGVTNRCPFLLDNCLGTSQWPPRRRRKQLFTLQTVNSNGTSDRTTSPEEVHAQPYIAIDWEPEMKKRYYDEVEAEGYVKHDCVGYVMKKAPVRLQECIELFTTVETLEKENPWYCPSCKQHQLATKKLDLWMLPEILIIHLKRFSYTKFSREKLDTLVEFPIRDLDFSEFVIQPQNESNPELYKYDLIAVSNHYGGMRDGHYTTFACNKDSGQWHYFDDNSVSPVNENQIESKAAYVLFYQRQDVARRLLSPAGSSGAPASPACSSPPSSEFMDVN
In short: as §1

UniProt Q5T2D3 = target: T1, UniProt Q5T2D3
T1 sequence (whole entry): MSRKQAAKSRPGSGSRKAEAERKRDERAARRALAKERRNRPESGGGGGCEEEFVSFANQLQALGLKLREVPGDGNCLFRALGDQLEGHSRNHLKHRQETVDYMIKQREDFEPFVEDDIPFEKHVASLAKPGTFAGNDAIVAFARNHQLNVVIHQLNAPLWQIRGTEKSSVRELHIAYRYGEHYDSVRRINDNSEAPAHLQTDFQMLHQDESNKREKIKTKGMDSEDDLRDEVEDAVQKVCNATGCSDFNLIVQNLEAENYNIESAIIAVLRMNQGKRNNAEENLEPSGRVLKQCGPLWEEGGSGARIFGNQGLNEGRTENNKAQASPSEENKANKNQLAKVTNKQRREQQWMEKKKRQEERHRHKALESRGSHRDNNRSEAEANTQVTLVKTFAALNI
In short: as §1

UniProt Q8TE49 = target: T2, UniProt Q8TE49
T2 sequence (whole entry): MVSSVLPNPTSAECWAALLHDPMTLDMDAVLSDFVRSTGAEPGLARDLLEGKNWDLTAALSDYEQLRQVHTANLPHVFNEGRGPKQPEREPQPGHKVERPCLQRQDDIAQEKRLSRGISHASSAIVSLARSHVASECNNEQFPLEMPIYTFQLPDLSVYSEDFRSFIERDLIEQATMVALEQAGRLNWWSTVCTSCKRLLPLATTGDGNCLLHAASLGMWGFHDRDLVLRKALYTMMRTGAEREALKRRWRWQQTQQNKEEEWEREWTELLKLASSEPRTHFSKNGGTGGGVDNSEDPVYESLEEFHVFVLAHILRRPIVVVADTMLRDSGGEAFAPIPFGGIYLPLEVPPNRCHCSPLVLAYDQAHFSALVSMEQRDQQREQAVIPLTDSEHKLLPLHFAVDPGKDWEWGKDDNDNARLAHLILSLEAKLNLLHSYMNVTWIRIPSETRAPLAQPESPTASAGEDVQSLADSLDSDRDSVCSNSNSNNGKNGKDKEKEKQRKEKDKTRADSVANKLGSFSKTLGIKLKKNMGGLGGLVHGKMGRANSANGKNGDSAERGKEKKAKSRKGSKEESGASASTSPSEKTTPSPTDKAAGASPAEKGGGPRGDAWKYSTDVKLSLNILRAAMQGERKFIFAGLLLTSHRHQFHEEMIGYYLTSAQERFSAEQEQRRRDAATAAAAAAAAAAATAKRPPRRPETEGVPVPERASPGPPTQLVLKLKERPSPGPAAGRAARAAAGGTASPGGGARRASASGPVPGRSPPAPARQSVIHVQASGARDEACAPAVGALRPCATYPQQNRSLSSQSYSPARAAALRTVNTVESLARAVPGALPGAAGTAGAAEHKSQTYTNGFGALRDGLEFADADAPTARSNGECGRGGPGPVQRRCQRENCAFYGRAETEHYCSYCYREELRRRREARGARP
In short: as §1

UniProt Q9P2H5 = target: T3, UniProt Q9P2H5
T3 sequence (whole entry): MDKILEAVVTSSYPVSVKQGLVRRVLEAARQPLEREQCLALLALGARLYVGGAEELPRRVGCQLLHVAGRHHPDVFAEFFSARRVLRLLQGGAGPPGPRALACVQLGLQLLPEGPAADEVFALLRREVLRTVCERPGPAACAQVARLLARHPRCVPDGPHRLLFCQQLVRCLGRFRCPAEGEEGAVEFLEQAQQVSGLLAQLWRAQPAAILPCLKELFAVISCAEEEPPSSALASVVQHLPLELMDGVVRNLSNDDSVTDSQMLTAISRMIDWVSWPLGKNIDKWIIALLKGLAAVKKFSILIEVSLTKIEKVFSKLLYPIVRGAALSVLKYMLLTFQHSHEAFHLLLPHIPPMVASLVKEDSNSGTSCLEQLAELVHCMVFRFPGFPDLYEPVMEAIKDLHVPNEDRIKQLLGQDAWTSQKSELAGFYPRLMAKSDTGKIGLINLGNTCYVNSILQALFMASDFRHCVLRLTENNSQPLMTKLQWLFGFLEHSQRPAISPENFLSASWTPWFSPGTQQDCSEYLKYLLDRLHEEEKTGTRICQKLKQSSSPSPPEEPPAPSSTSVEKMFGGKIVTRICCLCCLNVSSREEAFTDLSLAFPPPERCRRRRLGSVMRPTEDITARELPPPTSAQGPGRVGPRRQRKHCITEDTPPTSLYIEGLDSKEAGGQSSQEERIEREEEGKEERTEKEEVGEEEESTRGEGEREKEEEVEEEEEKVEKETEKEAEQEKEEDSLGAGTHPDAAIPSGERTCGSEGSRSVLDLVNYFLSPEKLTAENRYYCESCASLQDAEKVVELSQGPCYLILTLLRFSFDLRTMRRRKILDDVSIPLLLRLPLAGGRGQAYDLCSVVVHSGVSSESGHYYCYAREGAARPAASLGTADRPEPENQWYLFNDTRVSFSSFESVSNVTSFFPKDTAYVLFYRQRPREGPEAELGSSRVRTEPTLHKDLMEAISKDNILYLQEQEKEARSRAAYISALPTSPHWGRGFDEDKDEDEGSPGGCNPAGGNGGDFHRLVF
In short: as §1

UniProt Q9UGI0 = target: T4, UniProt Q9UGI0
T4 sequence (whole entry): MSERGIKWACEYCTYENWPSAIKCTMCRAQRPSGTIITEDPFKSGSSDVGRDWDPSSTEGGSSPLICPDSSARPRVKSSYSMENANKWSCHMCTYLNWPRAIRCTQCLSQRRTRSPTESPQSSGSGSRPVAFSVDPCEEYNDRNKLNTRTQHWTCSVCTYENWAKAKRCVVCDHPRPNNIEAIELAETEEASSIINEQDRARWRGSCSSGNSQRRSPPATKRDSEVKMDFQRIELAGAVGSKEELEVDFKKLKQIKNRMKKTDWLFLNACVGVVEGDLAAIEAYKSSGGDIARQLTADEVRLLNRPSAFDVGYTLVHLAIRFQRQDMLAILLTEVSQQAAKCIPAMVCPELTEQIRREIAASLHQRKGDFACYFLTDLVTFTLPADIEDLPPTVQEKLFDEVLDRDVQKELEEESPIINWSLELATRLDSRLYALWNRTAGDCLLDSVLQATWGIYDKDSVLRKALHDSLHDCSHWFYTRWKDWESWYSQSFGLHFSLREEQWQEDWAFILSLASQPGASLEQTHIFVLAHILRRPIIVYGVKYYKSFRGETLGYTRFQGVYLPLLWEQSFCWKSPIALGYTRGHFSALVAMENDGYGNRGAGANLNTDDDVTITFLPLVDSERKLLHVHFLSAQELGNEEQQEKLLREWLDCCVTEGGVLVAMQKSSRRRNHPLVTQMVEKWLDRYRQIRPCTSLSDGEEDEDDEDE
In short: as §1

YOD1 = target: T5, YOD1 (UniProt Q5VVQ6)
T5 sequence (whole entry): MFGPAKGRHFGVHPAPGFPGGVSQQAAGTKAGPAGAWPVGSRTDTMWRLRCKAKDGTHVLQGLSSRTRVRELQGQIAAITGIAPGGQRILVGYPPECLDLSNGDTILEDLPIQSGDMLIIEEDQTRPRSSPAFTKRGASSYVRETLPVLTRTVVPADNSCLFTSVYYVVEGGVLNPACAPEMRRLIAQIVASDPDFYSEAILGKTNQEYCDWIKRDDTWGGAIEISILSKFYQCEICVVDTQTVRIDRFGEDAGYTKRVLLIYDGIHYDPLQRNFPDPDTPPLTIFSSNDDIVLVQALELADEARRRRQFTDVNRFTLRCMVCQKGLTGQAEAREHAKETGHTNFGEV
In short: as §1

Measured: log2 ratio of Biotin-Ahx-Ub-VS probe labelling

Cc1ccc(N2CCC(NC(=O)CCl)C2=O)cc1 (centres undefined)
inactive: USP9X -0.0231 | UniProt O00487 -0.129 | UniProt O00507 0.561 | UniProt P51784 0.0347 | UniProt Q5T2D3 -0.0872 | UniProt Q8TE49 -0.518 | UniProt Q9P2H5 -0.134 | UniProt Q9UGI0 0.0412 | YOD1 0.132

Reference: the supplement of paper PMC11732987, “Enantioselective OTUD7B fragment discovery through chemoproteomics screening and high-throughput optimisation” (Communications Chemistry, 2025)
